From PubChem BioAssay
eIF4H inh: inhibitors of RNA binding by human eIF4H. Q15056. eIF4H fluorescence polarization binding assay. inhibition, % at 35 µM. 290,000 compounds, 0.94% hits;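 note: calls also rest on retests at 20 µM and on dose response follow-up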
eIF4E-4G inh: eIF4E/eIF4G interaction inhibition in translation initiation | P63073+Q04637 | TR-FRET eIF4E-eIF4GI(517-606) binding, 2 h | inhibition, % at 21.7 µM | 220,000 compounds, 0.37% hits | AID 782;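 active = inhibition above about 30%, limit read from the data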;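 note: 0% = full FRET control wells and 100% = background wells lacking eIF4GI fragment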
PABP1 MLLE inh: blocks PAM2 peptide binding to the PABP1 MLLE domain; P11940; GST-MLLE / FITC-PAM2 fluorescence polarization; inhibition, % at 20 µM; 360,000 compounds, 0.36% hits; AID 588489; in the data active = inhibition above about 35%, passing the limit was not always enough;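 note: plate controls were DMSO wells with GST-MLLE for no effect and wells lacking GST-MLLE protein for full effect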
PABP FP inh: PABP-poly(A) binding inhibition; inhibition, % at 35 µM; PABP-poly(A) RNA binding, fluorescence polarization; P11940; 290,000 compounds, 1% hits;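 note: calls also rest on retests at 20 µM and on dose response follow-up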
PERK inhibitor: blocks human PERK kinase; inhibition, % at 5.6 µM; 220,000 compounds, 0.17% hits; CHO PERK-DD fusion, SEAP luminescence translation reporter; Q9NZJ5;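 active = inhibition above the mean inhibition of all tested compounds plus 3 SD, set separately per screening campaign, cut at about 2.9% in these data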;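 note: PERK kinase domain activated by AP20187 dimerizer at 100 nM; 0% = DMSO with dimerizer and 100% = rapamycin at 8.4 µM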
* hit, by the source's call; ? = inconclusive; · = no result shown; + = active, no number; [ ] = dose if it differs, or a comment. A selection: hits, their analogues and other compounds. The true share with any hit is near 1.6%. Unless noted, the rule behind the calls is not given here.

SMILES | eIF4H inh | eIF4E-4G inh | PABP1 MLLE inh | PABP FP inh | PERK inhibitor
Cc1cc(-c2ccccc2)nc(SC(C(=O)O)c2ccccc2)n1 (stereo unspecified) | -4 | -1 | -2 | 10 | 0
CC(C)(C)c1ccc(C(=O)NCc2nnc(SCC(=O)NCc3ccco3)o2)cc1 | 52* | · | -25 | 11 | ·
O=[N+]([O-])c1ccc(C2Nc3cccc4cccc(c34)N2)cc1 | 97* | 6 | 6 | 87* | 0
CCN(CC)c1ccc(/C=C(\C#N)c2nc(-c3cccs3)c(NC(C)=O)s2)cc1 | ? | 1 | · | -1 | 0
COc1ccc(C)c2sc(=NC(=O)c3ccc(C(C)=O)cc3)n(C)c12 | 90* | 7 | 13 | 57* | 1
CCOc1ccc(/C=C(\C#N)C(=O)c2c(C)[nH]c3ccccc23)cc1OC | -2 | 11 | -7 | 2 | -1
Cc1onc(-c2c(Cl)cccc2Cl)c1C(=O)Nn1cnnc1 | -11 | 2 | -2 | 6 | -1
Cc1ccc(S(=O)(=O)Cc2ccc(C(=O)N3CCc4ccccc4C3)o2)cc1 | 90* | 12 | 7 | 51* | 0
Cc1cc(SCC(=O)N/N=C/c2ccc(O)c(O)c2O)c(C)cc1Br | 93* | 15 | 12 | 60* | 1
Cc1onc(-c2ccccc2)c1C(=O)N1CCN(C/C=C/c2ccccc2)CC1 | 28* | -4 | 11 | 71* | 0
CCOC(=O)C1=C(C)NC(C)=C(C(=O)OCC)C1c1ccc(OC)c(OC)c1 | · | · | 4 | · | ·
COc1ccc(C(=S)N2CCCC2)cc1OC | -7 | -5 | -3 | -8 | 1
CC(=O)c1c(N2CCN(Cc3ccccc3)CC2)nc(=S)n(-c2ccccc2)c1C | 54* | 0 | -8 | + | 0
Cc1ccc(NC(=O)CN2C(=O)N/C(=C/c3ccccc3OCc3cccc(C(=O)O)c3)C2=O)cc1 | · | · | 16 | · | ·
Cc1ccccc1NC(=S)N(Cc1ccccc1)Cc1cccnc1 | -1 | -1 | -29 | 2 | 0
CCn1cc(S(=O)(=O)c2ccc(OC)cc2)c(=O)c2cc(F)c(N3CCN(C)CC3)cc21 | -2 | · | 7 | 2 | ·
COC(=O)c1ccccc1NC(=O)Oc1ccc(F)cc1 | 4 | 7 | -2 | -7 | 0
c1cncc(-c2nnc(SCc3nc4ccccc4[nH]3)o2)c1 | -1 | 1 | -23 | 11 | 1
COc1ccc(N2Cc3ccccc3C2=O)cc1 | -1 | · | 3 | 3 | ·
CCOC(=O)C1CCN(C(=O)CCNC(=O)c2ccccc2OC)CC1 | -1 | · | 12 | 22 | ·
CCCc1nc2c(C)cc(Br)cn2c1Cc1ccsc1 | · | · | 43* | · | ·
Cc1nc(N)sc1-c1csc(N(C)c2ccc(O)cc2)n1 | 92* | 11 | -9 | 70* | 1
Cc1ccc(NC(=O)Cn2cccc2)cc1Cl | -4 | -1 | 1 | 0 | 2.9*
CC(=O)c1cccc(S(=O)(=O)N2CCCC(c3nc(-c4ccc(C)o4)no3)C2)c1 (stereo unspecified) | 5 | -7 | 5 | 0 | -1
COc1ccc2c(C)cc(SCC(=O)N3CCOCC3)nc2c1 | 124* | -6 | -86 | 124* | 0
SMILES | eIF4H inh | eIF4E-4G inh | PABP1 MLLE inh | PABP FP inh | PERK inhibitor
C=C1CC(COc2cc(=O)oc3ccccc23)(c2ccccc2)OC1=O (stereo unspecified) | · | · | -3 | · | ·
O=c1cc(CSc2nnnn2-c2ccccc2)[nH]c2[nH]n(-c3ccccc3)c(=O)c12 | 79* | 2 | -96 | 62* | 0
S=c1nc(-c2ccc(Br)cc2)[nH]c2ccccc12 | 0 | 1 | 25 | 11 | 3.0*
CC(=O)Nc1nc(C)c(CCCOc2ccc([N+](=O)[O-])cc2)c(=O)[nH]1 | -2 | 1 | -9 | -5 | 0
Cc1ccc(-c2csc3ncnc(SCc4ccc(C(=O)O)cc4)c23)cc1 | 95* | 13 | -11 | 86 | 2
O=c1cc(CO)oc(C(Nc2ccccn2)c2ccc(F)cc2)c1O (stereo unspecified) | 0 | 7 | 24 | -4 | 1
CCSc1nc(C(F)(F)F)cc(=O)n1-c1ccccc1 | 2 | 2 | -22 | -6 | 1
COc1cc2c(C#N)c(N3CCc4ccccc4C3)nc(N)c2c(N)n1 | 122* | · | 2 | 116* | -1
O=C(O)c1cccc(-n2cccc2/C=C2\NC(=O)N(Cc3ccc(F)cc3)C2=O)c1 | 82 | 11 | 5 | 55* | 1
Cc1ccc(SCc2cc(=O)[nH]c(/N=C(\N)Nc3ccc(C)c(C)c3)n2)cc1 | -6 | 49*[fluorescence artefact?] | -7 | -9 | 0
CCCCCCCCC[n+]1cccc2c3ccccc3ccc21 | -8 | -3 | -9 | 1 | 0
Cc1cc(C)nc(N/N=C/c2ccccc2OCc2ccc([N+](=O)[O-])cc2)n1 | -4 | 5 | 5 | 10 | 0
O=c1[nH]ncc(N2CCN(C(c3ccccc3)c3ccccc3)CC2)c1Cl | -9 | 8 | -12 | -1 | 0
COc1ccc(/C=C2\C(=O)NC(=S)N2C(=O)c2ccc(F)cc2)cc1 | 48 | 7 | -167 | 0 | 1
COc1ccc(-c2cn3cc(Cl)ccc3n2)cc1OC | 3 | 3 | -20 | 21 | 0
CN1CCc2c(C#N)c(N3CCCCC3)nc(NCc3ccccc3)c2C1 | 74* | · | 47 | 53* | -2
CCN(c1c(C)n(C)n(-c2ccccc2)c1=O)S(C)(=O)=O | 7 | -13 | 52* | 1 | 1
COc1ccc(-c2[nH]ncc2CN(C)CCN2CCOCC2)cc1F | -7 | 1 | 15 | 5 | 3.0*
N/C(Cc1cccc2ccccc12)=N\OC(=O)Cc1cccs1 | 27 | 6 | -5 | 10 | 1
O=C(NCC1CCCO1)c1cc2nc(-c3ccco3)cc(C(F)(F)Cl)n2n1 (stereo unspecified) | 83* | · | 8 | 53* | ·
COc1ccc(-c2nc(-c3ccccc3)nc(N3CCN(C)CC3)c2C#N)cc1 | 0 | 0 | 5 | -1 | 0
COc1ccccc1C(=O)N/C(=C/c1ccco1)C(=O)Nc1cccc(C(=O)O)c1 | 67* | · | -21 | 49* | ·
CC(=O)c1c(N2CCOCC2)nc(=S)n(-c2ccccc2)c1C | -2 | -2 | 45* | 2 | 0
COCc1cc(=O)[nH]c(=S)[nH]1 | 1 | -5 | 40* | -4 | 2
Cc1cccc(-n2c(=O)c3c4c(sc3n3c(=S)[nH]nc23)CCC4)c1 | 4 | 32* | -71 | -5 | 0
SMILES | eIF4H inh | eIF4E-4G inh | PABP1 MLLE inh | PABP FP inh | PERK inhibitor
Clc1ccc(Cl)c(-c2nn3c(COc4ccccc4)nnc3s2)c1 | 0 | 34*[fluorescence artefact?] | 21 | -1 | 1
O=C(CSc1nc2ccc(Nc3nc(N4CCCC4)nc(N4CCCC4)n3)cc2s1)NCc1ccco1 | 5 | 92* | -30 | 2 | -2
CC(=O)c1ccc(OCc2nnn(CC(=O)NS(=O)(=O)c3ccc(C)cc3)c2-c2ccccc2)cc1 | · | · | 17 | · | ·
COc1cc(C(=S)N2CCN(c3ccccc3Cl)CC2)cc(O)c1O | 32 | 28 | 42* | -3 | 1
Cc1nn(-c2ccccc2)c(Cl)c1C1C(C#N)=C(N)Oc2n[nH]c(C)c21 (stereo unspecified) | -7 | -5 | 11 | 5 | 1
NC(=O)C1CCN(C2=C(Cl)C(=O)c3ccccc3C2=O)CC1 | 12 | 18 | 38 | 10 | 2
CN(C1CCCCC1)S(=O)(=O)c1ccc(=S)[nH]c1 | · | · | 58* | · | ·
